Assay results taken from PubChem BioAssay (NCI).
About 83,000 compounds went through this panel and 20% of them were active in at least one assay; those are over-represented in the sample as a whole.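 Each cell line was grown in a 96-well plate and treated with one concentration of compound for 48 hours. Values below 10 were considered active.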 Unmarked numbers belong to inactive results. Activity calls are given as the source filed them.

test system: MDA-MB-468 breast; experiment: NCI-60 one-dose screen, 48 h (100 = growth as untreated, 0 = no growth, -100 = all killed); settings: 10 µM unless noted

SMILES	growth
C#Cc1c2c(c(OC)c3c1OCO3)[C@H]([C@H]1OC(=O)c3c1ccc(OC)c3OC)N(C)CC2	79.9%
Cn1ccnc1C(=O)C(=O)Nc1ccc(CC(=O)Nc2ccccc2)cc1	109%
CC1=C2[C@@H](CC1)[C@]1(C)O[C@@](C(C)C)(C[C@H]1OC(=O)CO)[C@H]2OC(=O)C1CC1c1ccccc1 (some centres undefined)	93.3%
COc1cc2cc(NCc3cccc(Cl)c3)nc(C)c2cc1OC	46.6%
NC(=S)N/N=C1\c2ccccc2-c2c(F)c(F)c(F)c(F)c21	25.8%
c1cc[n+](Cc2c3ccccc3cc3c2ccc2ccccc23)cc1	-40.5% (active)
CC(C)(O)C1CCCN1C(=O)c1ccccc1I (centres undefined)	73%
COc1cc(C)c(C2C(C#N)=C(N)Oc3n[nH]c(-c4cccs4)c32)cc1C(C)C (centres undefined)	101%
CCCCOc1ccc(/C=C2/SC(N3CCOCC3)=NC2=O)cc1OCC	97.8%
Cc1c(F)cc(C(N)=O)cc1NCC(=O)Nc1ccc([N+](=O)[O-])cc1	92.4%
Nc1nc(N)c2c(n1)NC(c1ccc(F)cc1)C1CCc3ccccc3C1=N2 (centres undefined)	5.4% (active)
CCOC(=O)NCCc1ccccc1	112%
NC1CCN(c2nc(Nc3cccc(C(F)(F)F)c3)c3c(=O)[nH]ccc3n2)CC1	-77.2% (active)
COc1cc2cc(Oc3ccc(NC(=O)c4cccc(C(F)(F)F)c4)cc3)c(C)nc2cc1OCCN(C)C	81.5%
COc1ccc(C2=NN(C(=O)c3cc(OC)c(OC)c(OC)c3)C(c3ccc(Cl)cc3)C2)cc1OC (centres undefined)	9.76% (active)
O=C1/C(=C/c2ccc(C(F)(F)F)cc2)COc2ccc(O)c(O)c21	-36.8% (active)
COCCn1cc(-c2nc(-c3c[nH]c4ncccc34)cs2)c2ccccc21	-7.09% (active)
C#CCNC(=O)[C@H](Cc1ccccc1)NC(=O)[C@]12CC[C@@H](C(=C)C)[C@@H]1[C@H]1CC[C@@H]3[C@@]4(C)CCC(=O)C(C)(C)[C@@H]4CC[C@@]3(C)[C@]1(C)CC2	63.7%
CCN(CC)c1cc(C)c2cc(NC(=O)c3cccc(OC)c3)ccc2n1	83.9%
CCOC(=O)C1=NN(c2ccccc2)C(=O)/C1=C\N1C(=O)/C(=C/c2cccc(O)c2)SC1=S	106%
O=S(=O)(NCCNc1nccc(-c2c(-c3cccc(O)c3)nc3occn23)n1)c1ccc(C(F)(F)F)cc1	89%
COc1ccc(C(=O)c2cc(OC)c3c(c2)OCO3)cc1O	0.266% (active)
C[C@H]1[C@H](C)CC[C@]2(C(=O)NCCNCCN)CC[C@]3(C)C(=CC[C@@H]4[C@@]5(C)CCC(=O)C(C)(C)[C@@H]5CC[C@]43C)[C@H]12	34%
Cc1cccc(N2CCC(=O)NC2=S)c1	100%
COc1ccc(-c2nc3c(c(=O)n2C(C)=O)C(c2ccc(Cl)cc2)c2sc4c(Cl)cccc4c2O3)cc1 (centres undefined)	5.77% (active)
O=C1/C(=C\c2ccccn2)c2ccccc2N1c1c(Cl)cccc1Cl	-17.2% (active)
CN(CCc1ccccc1)C(=S)N(C(=O)c1ccc([N+](=O)[O-])cc1)c1ccc(Cl)cc1	37.4%
C=C1C(=O)O[C@H]2[C@H]1CC/C(CNC(=O)Cc1c[nH]c3ccccc13)=C\CC[C@@]1(C)O[C@@H]21	-79.9% (active)
C/C(=N\OC(=O)Nc1ccccc1)c1ccccc1	83.2%
